The text below walks through data of the antibiotic and cytotoxicity screens of Wong et al. (2023).

The whole screen tested about 39,000 compounds, of which about 3,300 (8.5%) were called active. The sample as a whole holds a higher share of actives than the screen did.

This test concerns HepG2. As to the kind of experiment: cytotoxicity call (relative viability < 0.9). The settings on record: 10 µM.
Take `C[C@H]1CN([C@@H](C)CO)C(=O)c2cc(C3=CCCC3)cnc2O[C@@H]1CN(C)C(=O)Nc1ccc(C(F)(F)F)cc1`: the cytotoxicity call was “inactive”.
As to `C[C@@H]1CN([C@@H](C)CO)C(=O)Cc2cc(NC(=O)Nc3ccc(C(F)(F)F)cc3)ccc2O[C@@H]1CN(C)S(C)(=O)=O`, the cytotoxicity call is “inactive”.
The result for `Cc1ccc(S(=O)(=O)N(C)C[C@H]2OCCCC[C@H](C)Oc3ccc(NC(=O)Nc4ccccc4)cc3C(=O)N([C@@H](C)CO)C[C@@H]2C)cc1` reads “inactive”; that for `COc1cc(N2CCC(N3CCN(C)CC3)CC2)ccc1Nc1ncc(Cl)c(Nc2ccccc2S(=O)(=O)C(C)C)n1`, “active”; that for `COc1ccc(S(=O)(=O)Nc2ccc3c(c2)C(=O)N([C@H](C)CO)C[C@H](C)[C@H](CN(C)Cc2ccc(Oc4ccccc4)cc2)O3)cc1`, “inactive”.
Next, `C[C@@H]1CCCCO[C@H](CN(C)C(=O)Nc2cccc3ccccc23)[C@@H](C)CN([C@H](C)CO)C(=O)c2cc(NC(=O)c3ccccc3)ccc2O1`: “inactive”; `COc1ccc(S(=O)(=O)Nc2ccc3c(c2)CC(=O)N([C@@H](C)CO)C[C@@H](C)[C@@H](CN(C)S(=O)(=O)c2ccccc2)O3)cc1`: “inactive”; `C[C@H]1CN([C@@H](C)CO)S(=O)(=O)c2ccc(C#CCN(C)C)cc2O[C@H]1CN(C)C(=O)CN(C)C`: “inactive”.
Next, `CCN1CCN(Cc2ccc(C(=O)Nc3ccc(C)c(Oc4ccc5c(c4)CC(=O)N5)c3)cc2C(F)(F)F)CC1`: “active”; `Cc1noc(C)c1S(=O)(=O)Nc1ccc2c(c1)C(=O)N([C@H](C)CO)C[C@@H](C)[C@@H](CN(C)S(=O)(=O)c1c(C)noc1C)O2`: “inactive”.
In the case of `CC(C)(C)S(=O)N1Cc2cc(C(=O)NCc3ccc4c(c3)OCO4)nc(-c3cccc(-c4cccc(F)c4)c3)c2[C@@H]1CCO` (some centres undefined), the cytotoxicity call was “active”.
For `CCN(CC)CCOC(=O)C(c1ccccc1)C1CCCCC1.Cl` (centres undefined), the cytotoxicity call is “active”.
Next, `COc1ccc(NC(=O)N(C)C[C@@H]2OCCCC[C@@H](C)Oc3ccc(NC(=O)Nc4cccc5ccccc45)cc3C(=O)N([C@@H](C)CO)C[C@@H]2C)cc1`: “inactive”.
With `C[C@@H]1CN([C@H](C)CO)C(=O)Cc2cc(NC(=O)c3ccncc3)ccc2O[C@@H]1CN(C)C(=O)NC1CCCCC1`, the cytotoxicity call was “inactive”.
Next, `Cc1noc(C)c1S(=O)(=O)Nc1ccc2c(c1)C(=O)N([C@H](C)CO)C[C@@H](C)[C@H](CN(C)Cc1ccc(-c3ccccc3)cc1)O2`: “inactive”; `CC(C)N1C[C@H](CN(C)Cc2ccc(Oc3ccccc3)cc2)Oc2c(NC(=O)c3ccncc3)cccc2C1=O`: “inactive”; `C[C@H](CO)N1C[C@H](C)[C@H](CN(C)S(=O)(=O)c2cn(C)cn2)Oc2c(NC(=O)C3CCCCC3)cccc2C1=O`: “inactive”.
With `CC(C)NC(=O)N(C)C[C@H]1Oc2ccc(NC(=O)Nc3ccc4c(c3)OCO4)cc2C(=O)N([C@H](C)CO)C[C@@H]1C`, the cytotoxicity call was “inactive”.
Next, `COc1ccc(S(=O)(=O)Nc2ccc3c(c2)C(=O)N([C@H](C)CO)C[C@@H](C)[C@H](CN(C)C(=O)NC2CCCCC2)OCCCC[C@@H](C)O3)cc1`: “inactive”.
Next, `CN(C)CCC=C1c2ccccc2COc2ccc(CC(=O)O)cc21.Cl`: “inactive”.
On to `COc1ccc(S(=O)(=O)Nc2ccc3c(c2)C(=O)N([C@@H](C)CO)C[C@@H](C)[C@H](CN(C)CC2CCCCC2)OCCCC[C@H](C)O3)cc1`, for which the cytotoxicity call is “inactive”.
The result for `C[C@@H]1CN([C@H](C)CO)C(=O)c2cc(NC(=O)Cc3ccccc3)ccc2O[C@@H]1CN(C)Cc1ccc(Oc2ccccc2)cc1` reads “inactive”.
The result for `C[n+]1cc2c3c(ccc2c2ccc4cc5c(cc4c21)OCO5)OCO3.[Cl-]` reads “active”; that for `Cc1ccc(S(=O)(=O)Nc2ccc3c(c2)C(=O)N([C@H](C)CO)C[C@H](C)[C@H](CN(C)Cc2ccc4c(c2)OCO4)OCCCC[C@@H](C)O3)cc1`, “inactive”; that for `C[C@H]1CN([C@@H](C)CO)C(=O)c2cc(NC(=O)CCC(F)(F)F)ccc2O[C@@H]1CN(C)Cc1ccc(-c2ccccc2)cc1`, “active”.
The result for `COc1ccc(NC(=O)N(C)C[C@H]2Oc3ncc(C#C[C@H](C)O)cc3C(=O)N([C@@H](C)CO)C[C@H]2C)cc1` reads “inactive”; that for `CN([C@@H](c1ccccc1)c1ccccn1)S(=O)(=O)c1cn(C)c(=O)n(C)c1=O`, “inactive”.
Turning to `C[C@@H]1CN([C@@H](C)CO)C(=O)c2cc(NS(=O)(=O)c3ccccc3)ccc2O[C@@H]1CN(C)Cc1ccc(Cl)c(Cl)c1`, the cytotoxicity call is “active”.
The result for `O=C(O)c1cccnc1Nc1cccc(C(F)(F)F)c1` reads “inactive”.
The result for `C[C@H](CO)N1C[C@H](C)[C@H](CN(C)C(=O)Nc2ccc(C(F)(F)F)cc2)OCCCC[C@H](C)Oc2ccc(NC(=O)Nc3ccccc3)cc2C1=O` reads “inactive”; that for `O=c1ccc2cc3ccoc3cc2o1`, “inactive”; that for `C=CCC[C@@H](Cc1ccc(F)cc1)C(=O)OC[C@@H](Cc1c[nH]c2ccccc12)NC(=O)[C@@H](CC=C)CC(=O)N[C@H](CO)Cc1ccccc1`, “inactive”.
Next, `C[C@H]1CN([C@@H](C)CO)C(=O)c2cc(NC(=O)CCCCCC(=O)Nc3ccccc3N)ccc2O[C@H]1CN(C)Cc1ccc(-c2ccccc2)cc1`: “inactive”; `C[C@H]1CN([C@@H](C)CO)S(=O)(=O)c2ccc(-c3ccc(C(=O)N(C)C)cc3)cc2O[C@@H]1CN(C)C(=O)C1CCC1`: “inactive”; `CC(C)NC(=O)Nc1cccc2c1O[C@@H](CN(C)C(=O)Nc1ccc3c(c1)OCO3)[C@@H](C)CN([C@@H](C)CO)C2=O`: “inactive”.
Take `CCN1C(C)(C)CC(Oc2ccc(C(=O)Nc3ccc(NC(=O)Nc4cc(C(C)(C)C)on4)cc3)nc2)CC1(C)C`: the cytotoxicity call was “active”.
Next, `C=C(NC(=O)C(=C)NC(=O)c1csc(C2=NC3c4csc(n4)C4NC(=O)c5csc(n5)C(C(C)(O)C(C)O)NC(=O)C5CSC(=N5)C(=CC)NC(=O)C(C(C)O)NC(=O)c5csc(n5)C3(CC2)NC(=O)C(C)NC(=O)C(=C)NC(=O)C(C)NC(=O)C(C(C)CC)NC2C=Cc3c(C(C)O)cc(nc3C2O)C(=O)OC4C)n1)C(N)=O` (centres undefined): “active”; `C[C@H](CO)N1C[C@H](C)[C@@H](CN(C)Cc2ccc(-c3ccccc3)cc2)Oc2c(NC(=O)C3CC3)cccc2C1=O`: “inactive”.
Next, `C=CCC[C@@H](Cc1ccc(F)cc1)C(=O)OC[C@H](Cc1c[nH]c2ccccc12)NC(=O)[C@@H](CC=C)CC(=O)N[C@@H](CO)Cc1ccccc1`: “active”; `COCCNC(=O)C[C@H]1CC[C@@H]2[C@H](COC[C@@H](O)CN2C(=O)Nc2ccccc2OC)O1`: “inactive”; `O=C(O)CCC(=O)N1CC(=O)Nc2ccccc21`: “inactive”.
Next, `C[C@@]1(c2ccc3c(c2)OCCO3)NC(=O)NC1=O`: “inactive”; `C[C@H]1CN([C@@H](C)CO)C(=O)c2cc(C#Cc3ccccc3F)cnc2O[C@@H]1CN(C)C(=O)Cc1cccnc1`: “inactive”; `C[C@H]1CCCCO[C@H](CN(C)C(=O)Nc2ccc3c(c2)OCO3)[C@@H](C)CN([C@@H](C)CO)C(=O)c2cc(NC(=O)Nc3cccc4ccccc34)ccc2O1`: “inactive”.
